# From publication PMC4336329 (PLoS ONE, 2015)
# About 14,000 (4.5%) of roughly 310,000 compounds showed an effect of 50% or more. The effect is printed as a negative number. This excerpt belongs to a sample that is enriched for strong results.
# Target: human ether-à-go-go-related gene (hERG) potassium channel (human, UniProt Q12809)
# Assay: primary screen, population patch clamp on CHO cells stably expressing hERG; higher = less effect of the substance
# 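Also: peak tail current of the secondary pulse compared with the same well before compound.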
# human ether-à-go-go-related gene (hERG) potassium channel, sequence (Q12809 whole entry, looked up): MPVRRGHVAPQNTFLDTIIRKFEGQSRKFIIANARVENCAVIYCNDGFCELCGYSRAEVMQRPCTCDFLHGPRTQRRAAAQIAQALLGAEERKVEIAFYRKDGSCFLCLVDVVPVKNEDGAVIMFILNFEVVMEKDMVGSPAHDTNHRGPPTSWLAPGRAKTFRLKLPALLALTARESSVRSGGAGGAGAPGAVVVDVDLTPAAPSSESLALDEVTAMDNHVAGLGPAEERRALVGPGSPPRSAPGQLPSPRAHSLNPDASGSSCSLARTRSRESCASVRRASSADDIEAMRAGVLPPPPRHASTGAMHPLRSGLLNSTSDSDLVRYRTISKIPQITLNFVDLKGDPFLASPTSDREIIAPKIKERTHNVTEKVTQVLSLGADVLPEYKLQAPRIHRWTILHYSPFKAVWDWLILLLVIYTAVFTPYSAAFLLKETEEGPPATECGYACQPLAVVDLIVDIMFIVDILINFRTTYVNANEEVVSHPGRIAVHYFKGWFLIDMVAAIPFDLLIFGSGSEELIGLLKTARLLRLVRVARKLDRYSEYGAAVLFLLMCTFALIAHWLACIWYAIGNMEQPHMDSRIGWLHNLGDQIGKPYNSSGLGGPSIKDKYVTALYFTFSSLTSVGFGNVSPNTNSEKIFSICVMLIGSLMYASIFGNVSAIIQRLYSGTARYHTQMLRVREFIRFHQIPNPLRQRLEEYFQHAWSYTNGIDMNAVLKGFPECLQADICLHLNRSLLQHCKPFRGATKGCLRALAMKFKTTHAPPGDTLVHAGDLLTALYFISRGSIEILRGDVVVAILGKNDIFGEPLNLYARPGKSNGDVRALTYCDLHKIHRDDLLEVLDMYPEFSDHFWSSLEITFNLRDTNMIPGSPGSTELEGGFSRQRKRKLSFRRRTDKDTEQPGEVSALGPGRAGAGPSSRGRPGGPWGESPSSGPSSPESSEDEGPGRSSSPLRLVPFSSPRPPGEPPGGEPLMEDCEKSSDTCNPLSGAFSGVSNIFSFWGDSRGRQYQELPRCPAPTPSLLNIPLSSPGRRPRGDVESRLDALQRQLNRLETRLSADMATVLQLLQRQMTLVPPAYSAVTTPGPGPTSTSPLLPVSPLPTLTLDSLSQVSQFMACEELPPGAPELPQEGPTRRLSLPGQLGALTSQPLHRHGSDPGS
row,Structure (SMILES),"hERG current change (%, negative = inhibition) at 10uM"
1,Cc1ccccc1NC(=O)NC1CCS(=O)(=O)C1 (stereo not drawn),16.6%
2,O=C(Nc1ccnn1C1CCN(CC(O)CO)CC1)C1CCCC1 (stereo not drawn),11.4%
3,Cl.O=C(COc1ccc(Cl)cc1)N(c1ccc(Cl)cc1)C1CN2CCC1CC2 (stereo not drawn),-65.1%
4,CC(C)C(=O)N1CCN(c2ccc(NC(=O)c3ccc(Br)o3)cc2)CC1,-0.0806%
5,CC(=O)/C=C(\C)N=Nc1c(O)[nH]c2ccccc12,5.48%
6,Cc1ccccc1OCc1n(CC(=O)OC2CC(C)CCC2C(C)C)c2ccccc2[n+]1C.[Cl-] (stereo not drawn),-72%
7,O=C(CCC1CCCN(Cc2ccncc2)C1)NCc1ccc(F)c(F)c1 (stereo not drawn),-13.6%
8,CN(C)Cc1ccccc1Sc1ccccc1Br,-36.5%
9,Cc1ccc(S(=O)(=O)NCC(=O)OCC(=O)c2ccc(Br)s2)cc1,-52.7%
10,CCOC(=O)c1cnc(-n2nc(C)cc2C)nc1NCCc1ccccc1,-51.6%
11,COc1ccc(NC(=S)N(Cc2ccc(C)cc2)Cc2ccccn2)cc1,-50.5%
12,CCOC(=O)c1c(C)nc(-c2ccccc2)nc1N,7.25%
13,OC(c1ccc(F)cc1)(c1ccc(F)cc1)[C@@H]1CCCN1,7.57%
14,Cc1nn(CC(=O)NCCCN2CCC(Cc3ccccc3)CC2)c(=O)c2cc(-c3ccccc3)nn12,-77%
15,C=CCOc1ccc(CNn2cn[nH]c2=S)cc1OCC,12.7%
16,CCN(CC)CCC(c1ccc(N(C)C)cc1)c1c(OC)cc(OC)c2ccc(=O)oc12 (stereo not drawn),-11.7%
17,CCOC(=O)C1=C(CC)Nc2ccccc2N=C1NC(=O)c1oc2ccccc2c1C,12.6%
18,O=C(O)c1ccccc1NC(c1ccccc1)c1ccc(Cl)cc1 (stereo not drawn),19.8%
19,O=C(CSc1ncccn1)NCc1ccc(Cl)cc1,4.02%

row,Structure (SMILES),"hERG current change (%, negative = inhibition) at 10uM"
1,O=C(Nc1ccc2nc3ccccc3nc2c1)c1ccc(Br)cc1,17.9%
2,COc1ccc(C2c3c(ncn(Cc4ccco4)c3=N)Oc3ccc4ccccc4c32)cc1 (stereo not drawn),-7.04%
3,Cc1ccc(C(CC(=O)N2CCCCC2)c2ccccc2)c(O)c1C (stereo not drawn),-22.1%
4,COC(=O)c1ccc2c(=O)n(CCN3CCOCC3)c(SCC(=O)NCc3ccccc3)nc2c1,-46.1%
5,CC(C)c1ccc(NC(=O)C(c2ccccc2)N2CCOCC2)cc1 (stereo not drawn),-12.2%
6,CCN1CCN(C(=O)c2cc3sccc3n2CC(=O)c2ccccc2)CC1,-45.5%
7,O=C(c1cccs1)N1CCn2c1nc1ccccc12,-25.5%
8,O=C(CNc1ccc2ccccc2c1)N/N=C/c1ccc(OC(=O)/C=C/c2ccco2)cc1,22.7%
9,COc1cccc(NC(=O)CCCOc2cc(=O)n(C)c3ccccc23)c1,12.6%
10,CCC12CCCN3CCc4c(n(c5ccccc45)C(O)(C(=O)OC)C1)C32 (stereo not drawn),-28.9%
11,CC(C(=O)Nc1cccc(Br)c1)c1ccc([N+](=O)[O-])cc1 (stereo not drawn),-47.3%
12,COc1ccc(CCC(=O)NNC(=O)c2ccc(F)cc2)cc1,6.02%
13,CC(CNC(=O)CCS(=O)(=O)c1ccc2c(c1)NC(=O)CO2)c1ccccc1 (stereo not drawn),-6.68%
14,COC(=O)c1ccc(NC(=O)CS(=O)(=O)Cc2ccccc2)cc1,1.28%
15,Cc1cccc(-c2ncc(CN3CCN(C4CCCC4)C(CCO)C3)cn2)c1 (stereo not drawn),-46.7%
16,O=C(c1ccco1)N1CCCC(c2nc3c(nnn3Cc3ccc(Cl)cc3Cl)c(=O)[nH]2)C1 (stereo not drawn),-36.1%
17,Nc1nc(COC(=O)C2CCN(C(=O)c3ccc(Cl)cc3)CC2)nc(Nc2ccccc2)n1,-67.8%
18,O=C(Cn1cc(C(=O)C2CC2)c2ccccc21)Nc1ccc(F)cc1,-20.5%
19,CC(=O)Nc1ccc(S(=O)(=O)N2CCCC2)cc1,12.1%

row,Structure (SMILES),"hERG current change (%, negative = inhibition) at 10uM"
1,CSc1nc(NCCCO)c2c3c(sc2n1)CN(C)CC3,-47.4%
2,O=C(Nc1ccc(S(=O)(=O)N2CCCC2)cc1)c1cccc(OC(F)F)c1,-54.3%
3,Cc1cc(-c2cc(C(=O)NC3CCCC3)on2)nc(NC2CCCC2)n1,4.57%
4,CC1CCN(c2nc3c(c(=O)[nH]c(=O)n3C)n2Cc2ccccc2)CC1,7.99%
5,Cn1nccc1C(=O)N1CCC(Cc2ccccc2)CC1,-9.69%
6,COc1cccc(C(=O)N2CCN(Cc3ccccc3[N+](=O)[O-])CC2)c1,-14.5%
7,Cc1ccc(SCC(=O)N2CCC(C(N)=O)CC2)cc1,13.2%
8,COc1ccc(COC(=O)C2=C(C)NC(=O)NC2c2cccc(OC)c2OC)cc1 (stereo not drawn),5.25%
9,Cc1cc(CNC(=O)c2cccc([N+](=O)[O-])c2)c2ccccc2n1,6.72%
10,COc1ccc(CNC(=O)c2nnn(CC(=O)Nc3cc(C)cc(C)c3)c2N)cc1,11.9%
11,C/C(=N/NS(=O)(=O)c1cc(C)ccc1C)c1ccncc1,11%
12,COc1ccc(-c2cn(Cc3ccc(C(N)=O)cc3)c(CCN)n2)cc1,-13.9%
13,COC(=O)CSc1nc(C)c(Oc2ccccc2)c(=O)[nH]1,11.6%
14,CCOC(=O)N1CCN(Cc2nc(N)nc(Nc3ccc(Oc4ccccc4)cc3)n2)CC1,-70.7%
15,Cc1c(Cl)cccc1-c1ccc(C(=O)N2CCN(c3ccc([N+](=O)[O-])cc3)CC2)o1,-14%
16,Cn1ncnc1SCc1cn2cccnc2n1,14.2%
17,CC1(C)Cc2c(sc(NC(=O)c3ccc4ncsc4c3)c2C(N)=O)C(C)(C)N1,-30.5%
18,CN1CCN(C2=Nc3ccccc3Oc3ccc(Cl)cc32)CC1.O=C(O)CCC(=O)O,-6.25%
19,O=C(NCCCN1CCOCC1)c1ccc(CS(=O)(=O)Cc2ccc(Cl)cc2)o1,4.4%
